Most compounds without a hit are left out; they make up all but 2.4% or so of the library.
Pol eta inh-1 – DNA polymerase eta (human) inhibition; Potency, µM (titrated, usually from 114 µM), inactives show top-dose activity change, negative = inhibition, usual class: inhibitors; Q9Y253; recombinant Pol eta, fluorescent DNA replication assay; AID 588591; 390,000 compounds, 1.2% hits; also: % is scaled to controls: 0 for no effect and ±100 for the full control effect
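Pol eta (10 nM) was preincubated with compounds for 15 min at room temperature, after which fluorescent replication substrate (50 nM final) was added to start the reaction. Fluorescence was read kinetically at 0 and 10 min.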
POLB inh – blocks human DNA polymerase beta activity | P06746 | Pol beta primer extension/strand displacement, fluorescence kinetic | Potency, µM (doses to about 114 µM), without a hit: at the top dose activity change, negative = inhibition, most hits filed as inhibitors | 340,000 compounds, 1.3% hits; also: % is scaled to controls: 0 for no effect and ±100 for the full control effect
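Values derive from four-parameter Hill fits of normalized kinetic data: reads at 0 and 10 min following addition of 50 nM substrate to 10 nM Pol beta preincubated 15 min with compound.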
Pol kappa inh-1 – blocks human DNA polymerase kappa activity | 400,000 compounds, 0.53% hits | AID 588579 | Potency, µM (doses to about 107 µM), inactives show top-dose activity, negative = inhibition, usual class: inhibitors | Q9UBT6 | purified Pol kappa, fluorescent DNA synthesis assay, 10 min; also: % is scaled to controls: 0 for no effect and ±100 for the full control effect
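Here, compound and 10 nM enzyme are combined for 15 min at room temperature; adding 50 nM substrate (final) starts DNA synthesis, tracked by fluorescence at 0 and 10 min against buffer-only wells.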
POLI inh – inhibitors of human DNA polymerase iota. Q9UNA4. Pol iota fluorescent replication assay, 10 min. Potency, µM (doses to about 115 µM), without a hit: at the top dose activity, negative = inhibition, most hits filed as inhibitors. 390,000 compounds, 1% hits. AID 588590
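Pol iota at 10 nM preincubated 15 min with compounds at room temperature; reaction started with fluorescent substrate, 50 nM final. Fluorescence read kinetically at 0 and 10 min; buffer-only wells as negative control.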
GLS inhibitor – glutaminase GLS (human) inhibition; O94925; GLS enzymatic activity, qHTS titration; Potency, µM (series often up to 45.5 µM), inactives show at the highest dose activity change, negative = inhibition, most hits filed as inhibitors; 410,000 compounds, 0.21% hits; also: % is scaled to controls: 0 for no effect and ±100 for the full control effect
Target sequence (O94925 whole entry, looked up): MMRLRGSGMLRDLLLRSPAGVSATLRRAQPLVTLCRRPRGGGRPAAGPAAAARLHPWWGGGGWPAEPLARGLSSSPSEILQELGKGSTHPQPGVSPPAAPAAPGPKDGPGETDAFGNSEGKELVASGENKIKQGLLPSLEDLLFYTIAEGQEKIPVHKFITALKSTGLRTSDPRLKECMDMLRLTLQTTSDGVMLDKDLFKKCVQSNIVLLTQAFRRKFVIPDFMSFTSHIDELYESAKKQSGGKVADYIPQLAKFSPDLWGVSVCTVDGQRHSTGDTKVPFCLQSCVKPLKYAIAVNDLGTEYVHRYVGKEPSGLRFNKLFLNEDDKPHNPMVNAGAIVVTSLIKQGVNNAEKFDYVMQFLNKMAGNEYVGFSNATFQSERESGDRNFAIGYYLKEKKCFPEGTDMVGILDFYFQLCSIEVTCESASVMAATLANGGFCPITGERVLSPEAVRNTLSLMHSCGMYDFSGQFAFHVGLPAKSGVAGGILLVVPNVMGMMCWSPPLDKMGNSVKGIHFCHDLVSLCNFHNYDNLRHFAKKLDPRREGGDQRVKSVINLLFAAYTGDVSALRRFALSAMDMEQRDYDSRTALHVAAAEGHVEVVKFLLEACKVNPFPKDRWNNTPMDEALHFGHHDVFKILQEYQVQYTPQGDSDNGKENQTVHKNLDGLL
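Human kidney-isoform GLS in 45 mM KH2PO4 pH 8.2, 0.02% Tween-20, with compound, started with 1mM L-Glutamine (added stock). Glutamate oxidase/HRP/Amplex red coupled fluorescence read at start and after 30 min at RT.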
KAT2A inh – inhibitors of human GCN5L2 histone acetyltransferase; GCN5L2 HAT assay, ThioGlo1 CoA-SH fluorescence; 390,000 compounds, 0.21% hits; Potency, µM (doses to about 58.9 µM), inactives show at the highest dose activity change, negative = inhibition, usual class: inhibitors; Q92830; also: % is scaled to controls: 0 for no effect and ±100 for the full control effect
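GCN5L2 (20nM final) in 50mM HEPES, 0.1mM EDTA pH 7.5, 0.01% Tween-20 was preincubated 15 min at room temperature with compound, then given ThioGlo1 (50uM), H3(1-25) peptide (75uM) and acetyl-CoA (70uM); CoA-thiol fluorescence (Ex340/Em540) was read at 0 and 20 min.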
TbPGK inh – TbPGK inhibition, hit validation; shares compounds with Pol kappa inh-1; TbPGK coupled GAPDH assay, Kinase-Glo luminescence; Potency, µM (doses to about 57.5 µM), for inactives: at the highest dose activity change, negative = inhibition, hits mostly inhibitors; 500 compounds, 79% hits; also: % is scaled to controls: 0 for no effect and ±100 for the full control effect; nearly all actives have a fitted effect of over 65% in size
Pol iota confirm – Human Pol iota inhibitor confirmatory assay; AID 720496; Pol iota primer extension, TAMRA/BHQ fluorescence; shares compounds with Pol kappa inh-1; Potency, µM, actives largely listed as inhibitors; 1,500 compounds, 77% hits
Pol kappa inh-2 – confirmation of human DNA polymerase kappa inhibitors; shares compounds with Pol eta inh-1; purified Pol-kappa, fluorescent strand-displacement substrate; Potency, µM, hits mostly inhibitors; 920 compounds, 76% hits
Pol eta inh-2 – confirmation of human DNA polymerase eta inhibitors; shares compounds with Pol eta inh-1; Pol eta primer extension, TAMRA/BHQ fluorescence, 10 min; 2,600 compounds, 64% hits; AID 720502; Potency, µM, most hits filed as inhibitors
* marks the source's active call; other numbers are inactive results; u = inconclusive; x = not tested or not shown; [ ] = remark or other dose. Calls follow the shape of the dose curve; as a rule, active = well fitted curve in the direction sought with a large enough effect; inconclusive = small, poorly fitted or top-dose-only effect, or another doubt; inactive = no such curve, though single readings can be large; an effect the other way counts as inactive or inconclusive. Potency is read from the fitted curve at half-maximal effect.

SMILES	Pol eta inh-1	POLB inh	Pol kappa inh-1	POLI inh	GLS inhibitor	KAT2A inh	Pol iota confirm	Pol eta inh-2	others
N=C1/C(=C\c2ccc(-c3ccc(C(=O)O)cc3)o2)C(=O)N=C2SC=C(c3ccccc3)N12	3.5µM*	u	50µM*	u	u	-2%	38*	27*
COc1ccc(C(=O)OCC(=O)Nc2ncc([N+](=O)[O-])s2)cc1OC	3.2µM*	x	22µM*	u	u	u	19*	u	TbPGK inh=18µM*;Pol kappa inh-2=6.7*
N#C/C(=C\c1ccc(-c2ccc(C(=O)O)cc2)o1)C(=O)Nc1ccccc1C(=O)O	11µM*	u	32µM*	u	8%	-12%	67*	30*	Pol kappa inh-2=5.3*
CCOC(=O)c1[nH]c2ccc(C)cc2c1NC(=O)CN1CCCCC1	-12%	-12%	-12%	3%	25%	-18%	x	x
O=C(N=Nc1c(O)[nH]c2ccc([N+](=O)[O-])cc12)c1cc(-c2ccccc2Cl)nc2ccccc12	u	u	-12%[60.1 µM]	u	-1%	-16%	x	x	Pol kappa inh-2=u
Cc1cc(NC(=O)CSc2nc3c(c(-c4cccnc4)c2C#N)CCC3)no1	u	1%	2%	28%	1%	-6%	38*	x	Pol kappa inh-2=38*
Cc1ccc(NC(=O)Cn2cc(S(=O)(=O)Cc3ccc(F)cc3)c3ccccc32)cc1Cl	18µM*	25µM*	u	79µM*	-11%	u	47*	43*
Cc1nc(Nc2nc(-c3ccccc3)cc(=O)[nH]2)nc2ccccc12	u	x	-15%	64%	2%	x	x	u
Cc1cc(C)cc(NS(=O)(=O)c2ccc3[nH]cc(C(=O)N4CCCCCC4)c(=O)c3c2)c1	-5%	19%	-14%	-13%	5%	-7%	x	x
CCc1ccc(CNCc2c(C(=O)O)n(Cc3cccc(F)c3)c3cc(OC)ccc23)cc1	-11%	u	3%	7%	2%	-1%	x	x
O=C(Nc1ccc(Cc2ccc(NC(=O)Nc3cccnc3)cc2)cc1)Nc1cccnc1	45µM*	x	x	x	-2%	x	u	x
Cc1ccc(SC2=C(N(C)C)C(=O)c3ccccc3C2=O)cc1	8.9µM*	x	-19%	20µM*	9%	x	u	76*
O=[N+]([O-])c1ccc(C=NNC(=S)Nc2ccc(F)cc2)cc1	-13%	x	6%	17%	0%	x	x	x
Cc1ccc(NC(=O)CN2C(=O)N/C(=C/c3cc(C)n(-c4ccc(C(=O)O)cc4)c3C)C2=O)cc1	22µM*	50µM*	u	35µM*	-9%	u	42*	27*	Pol kappa inh-2=24*
Nn1c(SCC(=O)Nc2cccc(C(F)(F)F)c2)nncc1=O	-12%	-12%	-8%	-22%	1%	-3%	x	x
Cc1ccc(OCCn2c(-c3ccc(Br)cc3)nc3ccccc3c2=O)cc1C	-3%	-16%	-21%	u	-3%	-6%	x	x
CCCCCOc1ccc(NC(=O)Cn2c(-c3cncs3)nc3ccccc32)cc1	x	3%	5%	12%	-3%	5%	x	x
COc1cc(/C=C2\C(=N)N3N=C(C)SC3=NC2=O)cc(OC)c1OCCOc1ccccc1C	-9%	4%	-13%	u	13%	u	x	x
O=S1(=O)c2ccccc2N(Cc2ccc(Cl)cc2F)c2ccccc21	-11%	-10%	3%	23%	-7%	-3%	x	x
O=C(COc1ccc(Cl)cc1Cl)NCc1ccco1	0%	18%	-13%	-2%	-6%	-4%	x	x
CC(CS(=O)(=O)c1ccc2c(c1)NC(=O)CS2)C(=O)NCc1ccccc1Cl (stereo not given)	18µM*	100µM*	u	45µM*	11µM*	-11%	u	34*	TbPGK inh=1.8µM*
O=S(=O)(c1ccc(F)cc1)N1CCN(c2nc(-c3ccccc3)nc3cc(Cl)ccc23)CC1	x	x	-9%	-15%	x	x	x	x
Oc1cccc(/C=N/NC(=S)Nc2cccnc2)c1O	20µM*	16µM*	u	7.9µM*	10µM*	-1%	38*	85*
CCCCN1CC[C@H]2C=CC[C@@H](C(=O)NCc3cccnc3)[C@H]2C1=O	x	x	-9%	18%	x	x	x	x
Cc1cccc2sc(N(Cc3cccnc3)C(=O)Cc3ccccc3)nc12	-9%	u	-15%[60.1 µM]	-12%	12%	-13%	x	x
SMILES	Pol eta inh-1	POLB inh	Pol kappa inh-1	POLI inh	GLS inhibitor	KAT2A inh	Pol iota confirm	Pol eta inh-2	others
O=C1CSC(=S)N1c1cccnc1	2%	7%	-15%	u	21%	15%	x	x
CCNc1ccc2noc3c2c1C(=O)c1ccccc1-3	u	20µM*	25µM*	28µM*	-19%	-8%	75*	76*	Pol kappa inh-2=67*
CCn1c(SCC(=O)OC)nc2sc3c(c2c1=O)CCC3	u	13µM*	89µM*	18µM*	0%	-21%	60*	67*
Cc1ccccc1NC(=O)c1cc(-c2ccco2)nc2ccccc12	45µM*	x	89µM*	40µM*	20%	x	53*	48*
O=C(NC(=S)NNC(=O)c1cccs1)c1ccco1	-3%	15%	-20%	-4%	16%	-12%	x	x
Cc1cc(SCC(=O)Nc2ccc3[nH]c(=O)[nH]c3c2)nc2ccccc12	40µM*	x	-4%	u	8%	-5%	60*	x	Pol kappa inh-2=u

Screens deposited in PubChem by National Center for Advancing Translational Sciences (NCATS).
